Source: PubChem (National Center for Advancing Translational Sciences (NCATS))
Most compounds without a hit are left out; they make up all but 11% or so of the library.
JMJD2A Tudor inh: inhibitors of human JMJD2A Tudor domain | O75164 | AlphaScreen JMJD2A-Tudor / H3K4me3 peptide binding | Potency, µM (top dose mostly 114 µM), inactives show at the highest dose activity change, negative = inhibition, most hits filed as inhibitors | 390,000 compounds, 4.4% hits; also: % is scaled to controls: 0 for no effect and ±100 for the full control effect; nearly all actives have a fitted effect of over 50% in size
L3MBTL1 inh: L3MBTL1 (human) inhibition | Potency, µM (top dose mostly 57.1 µM), for inactives: at the top dose activity, negative = inhibition, most hits filed as inhibitors | Q9Y468 | AID 485360 | 230,000 compounds, 0.66% hits | AlphaScreen L3MBTL1–H3K9me1 peptide binding; also: % is scaled to controls: 0 for no effect and ±100 for the full control effect; nearly all actives have a fitted effect of over 60% in size
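First, the protein-peptide complex forms for 30 min at room temperature (L3MBTL1 50 nM, biotinylated H3K9me1 peptide 75 nM). Next, compounds are pin-transferred and incubated 30 min. Finally, AlphaScreen beads are added and read after 30 min.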
BAZ2B block: BAZ2B (human) inhibition. Potency, µM (highest dose often 114 µM), for inactives: at the highest dose activity change, negative = inhibition, usual class: inhibitors. Q9UIF8. AlphaScreen BAZ2B-H3K14Ac peptide displacement. 360,000 compounds, 4.4% hits; also: % is scaled to controls: 0 for no effect and ±100 for the full control effect; nearly all actives have a fitted effect of over 60% in size
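AlphaScreen displacement: compounds (up to 110uM) incubated 30 min at room temperature with a preformed 50 nM BAZ2B/50 nM biotinylated H3K14Ac peptide complex in PBS pH 7.4 with Tween-20. Donor and acceptor beads at 10 ug/mL final added, 20 min light-protected before reading.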
HP1b chromo inh: blocks HP1-beta chromodomain binding to methylated histone tails; P83916; Potency, µM (highest dose often 114 µM), without a hit: top-dose activity change, negative = inhibition, hits mostly inhibitors; AlphaScreen HP1-beta / biotin-H3K9me3 peptide binding; 390,000 compounds, 0.56% hits; also: nearly all actives have a fitted effect of over 70% in size
Target sequence (P83916 whole entry, looked up): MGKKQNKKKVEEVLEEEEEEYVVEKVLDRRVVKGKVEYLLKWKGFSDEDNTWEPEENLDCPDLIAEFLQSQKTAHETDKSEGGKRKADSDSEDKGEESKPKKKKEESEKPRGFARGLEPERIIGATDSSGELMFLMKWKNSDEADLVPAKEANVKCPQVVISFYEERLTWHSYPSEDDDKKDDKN
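AlphaScreen: HP1-beta (50 nM) preformed 30 min with biotin-H3(1-18)K9me3 peptide (50 nM) in PBS pH 7.4, 0.01% Tween-20. Compound added for 30 min at RT, then streptavidin donor/nickel chelate acceptor beads (10 ug/mL) for 30 min.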
G9a inh: G9a (human) methyltransferase inhibition; 350,000 compounds, 8.8% hits; Potency, µM (series often up to 102 µM), for the others: at the top dose activity, negative = inhibition, hits mostly inhibitors; G9a H3K9 monomethylation, AlphaScreen, 2 h; Q96KQ7; AID 504332; also: % is scaled to controls: 0 for no effect and ±100 for the full control effect; nearly all actives have a fitted effect of over 75% in size
Target sequence (Q96KQ7 913-1193 limits assumed): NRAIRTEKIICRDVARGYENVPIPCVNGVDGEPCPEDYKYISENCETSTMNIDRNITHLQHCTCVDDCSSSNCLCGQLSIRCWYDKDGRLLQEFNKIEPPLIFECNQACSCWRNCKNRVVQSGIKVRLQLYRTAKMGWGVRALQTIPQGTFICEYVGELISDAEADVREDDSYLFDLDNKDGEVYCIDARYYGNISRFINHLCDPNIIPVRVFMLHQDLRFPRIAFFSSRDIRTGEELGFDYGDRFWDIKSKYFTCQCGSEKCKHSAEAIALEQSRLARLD
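Readings reflect AlphaScreen signal from monomethyl-H3K9 antibody detection. HMT at 20 nM; substrate b-H3K9 500 nM; cofactor SAM 20 uM; 2 h RT reaction; compounds tested as titrations in qHTS with 15 min preincubation.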
An asterisk follows results filed as active; ? = inconclusive; / = no result shown; [ ] = dose if it differs, or a comment. Calls follow the shape of the dose curve; as a rule, active = well fitted inhibition curve with a large enough effect; inconclusive = small, poorly fitted or top-dose-only effect; inactive = no such curve, though single readings can be large or run the other way. Potency is read from the fitted curve at half-maximal effect.

SMILES	JMJD2A Tudor inh	L3MBTL1 inh	BAZ2B block	HP1b chromo inh	G9a inh
CN1CCN(S(=O)(=O)c2ccc(C(F)(F)F)cc2)C(c2ccccc2)C1 (configuration not stated)	12%	4%	1%	78%	15%[2.33 µM]
Cc1c(C(=O)N2CCC(C(N)=O)CC2)oc2ccc(Br)cc12	-13%	0%	-5%	-11%	-11%
CC(=O)c1sc(=S)n(-c2ccccc2)c1C	-7%	-3%	-3%	18%	28%
Cc1cc2oc(=O)cc(-c3cc4ccccc4o3)c2cc1O	-32%	/	?	14%	-14%[59 µM]
S=C(NCCN1CCOCC1)Nc1ccc(Cl)cc1	-1%	-1%	0%	28%	-1%[59 µM]
Cc1ccc(S(=O)(=O)N2CCN(CCC#N)CC2)cc1	3.5µM*	?	20µM*	45µM*	7.1µM*
Nc1nc(-c2ccco2)c(-c2ccco2)s1	?	?	45µM*	?	?
Cc1cccc(OCCCCCn2ccnc2)c1C	-40%	-29%	?	3%	-24%
Cc1ccc(-c2nnn(CC(=O)N(Cc3ccccc3)C(C(=O)NC3CCCC3)c3ccncc3)n2)o1 (configuration not stated)	-7%	-3%	-3%	48%	22µM*
CSCC[C@H](NC(=O)[C@@H]1Cc2ccccc2CN1)C(=O)Nc1ccc2c(c1)OCCO2	-34%	/	?	31%	50µM*
Cc1ccc(N=Cc2c(O)c3ccccc3n(C)c2=O)cc1	-19%	/	13%	29%	32%[0.501 µM]
COc1ccc(S(=O)(=O)Nc2ccc(O)c3ccccc23)cc1	32µM*	28µM*	40µM*	?	?
O=C(Nc1nnc(SCc2ccccn2)s1)C1CC(=O)N(c2ccc(F)cc2)C1 (configuration not stated)	-28%	/	-24%	11%	28µM*
Nc1nc(-c2nc3ccccc3[nH]2)cs1	-33%	-16%	-26%	34%	?
CCCN1CCc2nc(N3CCN(CC)CC3)ncc2C1	?	/	-17%	13%	?
CCN(CC)C(=O)c1cccc(NC(=O)CCc2nc3sc4c(c3c(=O)[nH]2)CCCC4)c1	-24%	-4%	2%	27%	-47%
CC1CCc2c(N3CCC(O)CC3)c(F)cc3c(=O)c(C(=O)O)cn1c23 (configuration not stated)	?	5%	-37%	13%	-42%[59 µM]
Cc1ccc(S(=O)(=O)Nc2ccc3c(c2)c(C(=O)OC(C)C)c(C)n3S(=O)(=O)c2ccc(C)cc2)cc1	-21%	/	-18%	34%	-33%[59 µM]
Cc1cccc(NC(=O)c2ccc(Cn3nc(N4CCN(c5ccccc5)CC4)ccc3=O)o2)c1C	?	/	-29%	-12%	?
CC(=O)N1c2ccc(S(=O)(=O)N3CCN(c4cc(Cl)ccc4C)CC3)cc2CC1C (configuration not stated)	-10%	/	-1%	23%	-14%[59 µM]
O=C(CCCN1C(=O)/C(=C/c2cccs2)SC1=S)NNC(=O)c1ccc(F)cc1	-5%	4%	-1%	25%	-8%[59 µM]
NCCNc1ccc([N+](=O)[O-])c(Sc2nc3ccccc3[nH]2)c1	?	-3%	-39%	-5%	?
S=C(N/N=C1\C2CN3CCN(C2)CC1(c1ccccc1)C3)Nc1ccccc1	?	-4%	?	-6%	20%[59 µM]
CCCN1CCCc2cc(CN(CCCN3CCOCC3)C(=O)Nc3ccc(Cl)c(Cl)c3)ccc21	13µM*	/	11µM*	?	11µM*
C=CCNc1oc(-c2ccco2)nc1S(=O)(=O)c1ccccc1	-16%	/	-37%	12%	25µM*
COc1ccccc1-n1c(C)cc(/C=C2\C(=N)N3N=C(CC(=O)N4CCOCC4)SC3=NC2=O)c1C	10%	/	50µM*	51%	-15%
O=C(O)c1ccccc1Nc1ccc([N+](=O)[O-])cc1C(=O)O	32µM*	/	?	-5%	32µM*
CNC(=O)NC(=S)NC(=O)c1ccc(OC)cc1	16µM*	4%	-35%	14%	16%[12.7 µM]
CCc1cccc(NC(c2ccccc2)c2nnc(-c3ccccc3F)o2)c1 (configuration not stated)	5%	/	3%	39%	9%[59 µM]
